Measurements published in the supplement of paper PMC12669032.
A number with no mark means an inactive call.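 The calls were made as follows: active = AUC reduced over 20% with Padj below 0.05 in at least 2 of 3 replicates; inactive = otherwise.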

What was measured:
Assay in all cases: growth AUC relative to DMSO control (median of replicates) (fraction); higher = more growth (less inhibition), active = hit call of the paper
Settings in all cases: 20 µM; 24 h
[1] = tested on: Akkermansia muciniphila
Method in brief: (§1)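 For each compound at 20 µM (1% DMSO), gut bacterial monocultures seeded at OD600 0.05 grew anaerobically in mGAM at 37 °C in round-bottom 96-well plates. Hourly OD600 readings over 24 h gave growth curves whose minimum OD was set to 0. Area under these curves was normalised to the plate median of solvent-only wells, or to row and column medians on the industrial chemical plate. Values are medians of three biological replicates grown on separate days.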

[2] = tested on: Bacteroides caccae
Method in brief: as §1

[3] = tested on: Bacteroides clarus
Method in brief: as §1

[4] = tested on: Bacteroides dorei
Method in brief: as §1

[5] = tested on: Bacteroides stercoris
Method in brief: as §1

[6] = tested on: Bacteroides thetaiotaomicron
Method in brief: as §1

[7] = tested on: Bacteroides uniformis
Method in brief: as §1

[8] = tested on: Bifidobacterium longum subsp. longum
Method in brief: as §1

[9] = tested on: Clostridium difficile
Method in brief: as §1

[10] = tested on: Collinsella aerofaciens
Method in brief: as §1

[11] = tested on: Coprococcus comes
Method in brief: as §1

[12] = tested on: Escherichia coli ED1a
Method in brief: as §1

[13] = tested on: Escherichia coli IAI1
Method in brief: as §1

[14] = tested on: Eubacterium rectale
Method in brief: as §1

[15] = tested on: Fusobacterium nucleatum subsp. animalis
Method in brief: as §1

[16] = tested on: Lactobacillus gasseri
Method in brief: as §1

[17] = tested on: Lactobacillus paracasei
Method in brief: as §1

[18] = tested on: Odoribacter splanchnicus
Method in brief: as §1

[19] = tested on: Parabacteroides distasonis
Method in brief: as §1

[20] = tested on: Parabacteroides merdae
Method in brief: as §1

Compound | growth AUC [1] | growth AUC [2] | growth AUC [3] | growth AUC [4] | growth AUC [5] | growth AUC [6] | growth AUC [7] | growth AUC [8] | growth AUC [9] | growth AUC [10] | growth AUC [11] | growth AUC [12] | growth AUC [13] | growth AUC [14] | growth AUC [15] | growth AUC [16] | growth AUC [17] | growth AUC [18] | growth AUC [19] | growth AUC [20]
CCCCCCCCSCCO | 1.06 | 0.954 | 0.967 | 1.02 | 0.918 | 0.975 | 1 | 1.04 | 0.983 | 0.949 | 0.974 | 0.955 | 0.936 | 1.04 | 0.902 | 0.94 | 0.93 | 1.03 | 0.915 | 0.966
CS(=O)(=O)c1ccc(C(=O)C2C(=O)C(O)CC(O)C2=O)c(Cl)c1COCC(F)(F)F (stereo not given) | 0.99 | 0.986 | 0.96 | 0.972 | 0.982 | 0.965 | 0.975 | 0.978 | 0.99 | 1 | 1 | 0.988 | 0.972 | 0.798 | 1.02 | 1.02 | 0.987 | 0.98 | 1.03 | 0.998
Cc1ccc(Cl)cc1 | 0.981 | 0.982 | 1.03 | 1.04 | 0.936 | 1.01 | 1.01 | 0.993 | 1.04 | 1 | 1 | 1.01 | 1.05 | 0.962 | 1.1 | 1.06 | 0.997 | 0.964 | 0.984 | 0.99
CC(C)C(O)(c1ccc(OC(F)(F)F)cc1)c1cncnc1 (stereo not given) | 0.853 | 1 | 0.938 | 0.991 | 1.22 | 0.939 | 0.972 | 1.03 | 0.985 | 1.03 | 1.01 | 0.981 | 0.961 | 0.994 | 0.926 | 1.05 | 1.02 | 0.938 | 0.959 | 0.588 (active)
CS(=O)(=O)c1ccc(C(=O)O)c(N)c1 | 1.13 | 0.993 | 1.01 | 1.02 | 1.03 | 0.994 | 1.03 | 1 | 1.03 | 1.03 | 1.05 | 1.02 | 1.01 | 1.05 | 1.08 | 1.13 | 1 | 1.02 | 1.04 | 1.01
O=C(Nc1ccc(F)cc1-c1ccc(Cl)c(Cl)c1)c1cn[nH]c1C(F)F | 1.02 | 0.865 | 0.724 (active) | 0.968 | 0.349 (active) | 0.635 (active) | 0.689 (active) | 0.952 | 0.971 | 1.01 | 0.916 | 0.974 | 0.945 | 0.82 | 0.983 | 0.814 | 0.953 | 0.553 (active) | 0.373 (active) | 0.779 (active)
O=C(O)[C@@H](S)[C@@H](S)C(=O)O | 1.14 | 1.01 | 1.05 | 1.01 | 1.17 | 1.04 | 1.04 | 1.02 | 1.01 | 1.02 | 1.03 | 1.02 | 1.03 | 1.18 | 1.05 | 0.993 | 1.02 | 0.985 | 1.04 | 1.04
CCC([O-])=C1C(=O)CC(C(=O)[O-])CC1=O.[Ca+2] (stereo not given) | 0.965 | 1 | 0.998 | 0.996 | 1.1 | 0.958 | 1.01 | 1.03 | 1 | 0.995 | 0.957 | 1 | 0.972 | 1.13 | 1.11 | 1.06 | 0.91 | 0.976 | 0.993 | 0.996
COC(=O)c1ccccc1S(=O)(=O)NC(=O)Nc1nc(OC(F)F)cc(OC(F)F)n1 | 0.91 | 1 | 0.971 | 0.997 | 0.988 | 0.965 | 1.02 | 1.03 | 0.993 | 0.992 | 1 | 1.02 | 1.01 | 0.964 | 0.957 | 1.19 | 1.04 | 0.99 | 1.04 | 1
COc1ccc(Cl)c(Cl)c1Cl | 0.963 | 1.03 | 1.01 | 1.02 | 0.971 | 0.991 | 1 | 0.986 | 0.964 | 1.01 | 0.994 | 0.983 | 1.02 | 0.966 | 0.982 | 1.01 | 0.993 | 1.01 | 1.04 | 0.961
COCCOc1ccccc1S(=O)(=O)NC(=O)Nc1nc(OC)nc(OC)n1 | 1.03 | 0.976 | 0.97 | 0.962 | 0.92 | 1 | 1.02 | 1.06 | 0.984 | 0.908 | 0.987 | 0.959 | 0.97 | 0.983 | 0.983 | 0.88 | 1.02 | 1.08 | 0.978 | 0.94
c1ccc(Nc2ccccc2)cc1 | 0.883 | 1.01 | 0.94 | 1.03 | 0.951 | 1 | 0.981 | 0.953 | 0.999 | 1.01 | 0.97 | 0.986 | 1.01 | 0.9 | 0.988 | 1.1 | 0.878 | 1.03 | 1.02 | 0.983
O=C(O)Cc1c[nH]c2ccccc12 | 0.904 | 0.973 | 0.976 | 1.03 | 1.02 | 0.98 | 1.01 | 1.01 | 1 | 0.984 | 1.03 | 1 | 1.02 | 1.02 | 1.02 | 1.22 | 1.06 | 0.983 | 1.02 | 1.02
NC(=O)c1c(Cl)cccc1Cl | 0.966 | 0.94 | 1 | 1.01 | 1.06 | 0.998 | 0.978 | 1 | 0.98 | 0.974 | 0.984 | 1.01 | 0.983 | 1.09 | 1.1 | 0.917 | 1.03 | 1.07 | 0.99 | 0.996
COc1ccc(Oc2ccc(NC(=O)N(C)C)cc2)cc1 | 0.887 | 1 | 0.958 | 0.98 | 0.951 | 0.982 | 0.948 | 0.957 | 0.99 | 1 | 0.992 | 0.977 | 0.996 | 0.851 | 0.906 | 1.11 | 1.01 | 0.974 | 0.989 | 0.943
CCCOC(=O)NCCCN(C)C | 0.994 | 1.01 | 1.03 | 1 | 0.98 | 1.02 | 1 | 1.02 | 0.987 | 0.975 | 0.979 | 1.02 | 0.979 | 0.952 | 0.984 | 0.951 | 1.04 | 1.01 | 0.989 | 0.977
